This is part of a sample that, as a whole, favours compounds with a hit. Of some 83,000 tested, about 20% had one in any assay.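 A percent growth of 40 corresponds to 60% growth inhibition; 0 means no net growth; -100 means all cells died. Active threshold: below 10.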 Values without a mark were called inactive. Active and inactive are the calls of the source.
System: DU-145 prostate
Assay: NCI-60 one-dose screen, 48 h (100 = growth as untreated, 0 = no growth, -100 = all killed)
Settings: 10 µM

Compound | growth
CC(=O)OCC1CCCO1 (stereo unspecified) | 109%
N#CCCc1ccc(O)cc1 | 117%
Nc1ccc(N=Nc2ccc(S(=O)(=O)O)cc2)c2ccccc12 | 106%
O=C1OC(=O)C2C1C1(Cl)C(Cl)=C(Cl)C2(Cl)C2C(=O)OC(=O)C21 (stereo unspecified) | 116%
CCCCCCCCO | 104%
O=c1[nH]nc(SC2CCCCC2)c(=O)[nH]1 | 114%
Cc1cc(C(O)(c2ccc(Nc3ccccc3)cc2)c2ccc(Nc3ccc(S(=O)(=O)O)cc3)cc2)ccc1N (stereo unspecified) | 11.7%
CCCNC(=O)c1ccc(S(N)(=O)=O)cc1 | 109%
CN(C)c1ccc2oc(=O)c3ccccc3c2c1 | 105%
Cc1ccc(CCCC(=O)O)c(C)c1 | 107%
Oc1ccccc1-c1nnco1 | 99.7%
COc1ccc(C(O)c2ccccc2)cc1 (stereo unspecified) | 108%
FC(F)(F)c1ccc2c(c1)N(CCCN1CCN(C3CC3)CC1)c1ccccc1S2 | 2.25% (active)
CC(=O)NCc1cc(C)c(C)cc1C | 104%
CCC(C)(O)c1ccc(C)cc1 (stereo unspecified) | 106%
CC(C)(N)COS(=O)(=O)O | 111%
Cc1cc(C)cc(NCCC#N)c1 | 114%
O=C(O)CSCSCC(=O)O | 111%
O/N=C/c1ccc(O)cc1O | 112%

Compound | growth
CCO/C=C1\SC(=S)N(c2cccc(C)c2)C1=O | 111%
Cc1cc2ccccc2c(O)c1C#N | 120%
O=C(O)/C=C/C(=O)NCc1ccccc1 | 121%
Cc1cc2nc(CO)[nH]c2cc1C | 104%
C=CCNc1ccccc1 | 122%
NC(=O)NC(=O)c1ccc(Cl)cc1 | 116%
CCOc1ccc(I)cc1 | 105%
CC(C)C(C#N)(C(C)C)C(C)C | 111%
CCCCOC(OCCCC)c1ccccc1 | 112%
NC(=O)c1ccc(N=C(N)N=C(N)N)cc1 | 107%
CCOc1ccccc1/C=N/Nc1nc2ccccc2o1 | 110%
CO[C@H]1C[C@@H]2CC[C@@H](C)[C@@](O)(O2)C(=O)C(=O)N2CCCC[C@H]2C(=O)O[C@H]([C@H](C)C[C@@H]2CC[C@@H](O)[C@H](OC)C2)CC(=O)[C@H](C)C=C(C)[C@@H](O)[C@@H](OC)C(=O)[C@H](C)C[C@H](C)/C=C/C=C/C=C1C | 32.4%
O=C(NCCNC(=O)c1ccc(Cl)cc1Cl)c1ccc(Cl)cc1Cl | 114%
COC(=O)/C=C/C(=O)NC(N)=O | 105%
Cc1ccc(O)c(C(=O)c2ccccc2)c1 | 112%
CN(C)c1ccc(C(c2ccc(O)cc2)c2ccc(N(C)C)cc2)cc1 | 101%
Nc1ccc(N)c([N+](=O)[O-])c1 | 104%
CCOC(=O)c1[nH]c(C)c(C(C)=O)c1C | 93.7%
CC(C)C1CCCCC1O (stereo unspecified) | 113%

System: K-562 leukemia
Assay: as above
Settings: 10 µM

Compound | growth
CC(=O)OCC1CCCO1 (stereo unspecified) | 94.5%
N#CCCc1ccc(O)cc1 | 100%
Nc1ccc(N=Nc2ccc(S(=O)(=O)O)cc2)c2ccccc12 | 94.6%
O=C1OC(=O)C2C1C1(Cl)C(Cl)=C(Cl)C2(Cl)C2C(=O)OC(=O)C21 (stereo unspecified) | 105%
CCCCCCCCO | 101%
O=c1[nH]nc(SC2CCCCC2)c(=O)[nH]1 | 84.3%
Cc1cc(C(O)(c2ccc(Nc3ccccc3)cc2)c2ccc(Nc3ccc(S(=O)(=O)O)cc3)cc2)ccc1N (stereo unspecified) | 8.74% (active)
CCCNC(=O)c1ccc(S(N)(=O)=O)cc1 | 107%
CN(C)c1ccc2oc(=O)c3ccccc3c2c1 | 109%
Cc1ccc(CCCC(=O)O)c(C)c1 | 97.8%
Oc1ccccc1-c1nnco1 | 75.4%
COc1ccc(C(O)c2ccccc2)cc1 (stereo unspecified) | 88.5%
FC(F)(F)c1ccc2c(c1)N(CCCN1CCN(C3CC3)CC1)c1ccccc1S2 | 24.5%
CC(=O)NCc1cc(C)c(C)cc1C | 94.2%
CCC(C)(O)c1ccc(C)cc1 (stereo unspecified) | 116%
CC(C)(N)COS(=O)(=O)O | 104%
Cc1cc(C)cc(NCCC#N)c1 | 102%
O=C(O)CSCSCC(=O)O | 97.8%
O/N=C/c1ccc(O)cc1O | 105%

Compound | growth
CCO/C=C1\SC(=S)N(c2cccc(C)c2)C1=O | 99.5%
Cc1cc2ccccc2c(O)c1C#N | 92.8%
O=C(O)/C=C/C(=O)NCc1ccccc1 | 108%
Cc1cc2nc(CO)[nH]c2cc1C | 111%
C=CCNc1ccccc1 | 113%
NC(=O)NC(=O)c1ccc(Cl)cc1 | 101%
CCOc1ccc(I)cc1 | 119%
CC(C)C(C#N)(C(C)C)C(C)C | 114%
CCCCOC(OCCCC)c1ccccc1 | 107%
NC(=O)c1ccc(N=C(N)N=C(N)N)cc1 | 97.6%
CCOc1ccccc1/C=N/Nc1nc2ccccc2o1 | 95.7%
CO[C@H]1C[C@@H]2CC[C@@H](C)[C@@](O)(O2)C(=O)C(=O)N2CCCC[C@H]2C(=O)O[C@H]([C@H](C)C[C@@H]2CC[C@@H](O)[C@H](OC)C2)CC(=O)[C@H](C)C=C(C)[C@@H](O)[C@@H](OC)C(=O)[C@H](C)C[C@H](C)/C=C/C=C/C=C1C | 51.5%
O=C(NCCNC(=O)c1ccc(Cl)cc1Cl)c1ccc(Cl)cc1Cl | 107%
COC(=O)/C=C/C(=O)NC(N)=O | 105%
Cc1ccc(O)c(C(=O)c2ccccc2)c1 | 122%
CN(C)c1ccc(C(c2ccc(O)cc2)c2ccc(N(C)C)cc2)cc1 | 49.9%
Nc1ccc(N)c([N+](=O)[O-])c1 | 98.7%
CCOC(=O)c1[nH]c(C)c(C(C)=O)c1C | 87.3%
CC(C)C1CCCCC1O (stereo unspecified) | 164%

— PubChem BioAssay (NCI)
